Wnt bcat act: Wnt/beta-catenin pathway activators, primary screen, cell-based, plate reader, single point | Wnt/beta-catenin reporter cell assay, activator | activation, % at 9.35 µM | hit rate 1.2% among 300,000; in the data active = activation above about 30%, passing the limit was not always enough; inconclusive = no clear call, values can overlap the other calls;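 also: 0% = neutral control wells and 100% = positive control wells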
HSF-1 act: HSF-1 activators, primary screen, NIH3T3-HGL cells, MG132 stress, luminescence, single point; NIH3T3-HGL HSF-1 luciferase reporter, 8 h; 100% = twice DMSO control signal; activation, % at 9 µM; hit rate 1.7% among 300,000;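 active = mean replicate activation of at least 50% with a set share of replicates each reaching 50%; inconclusive = only one of those two conditions met; inactive = mean below 50% and too few replicates reaching it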;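 also: 0% = median of the neutral control wells and 100% = twice that signal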
SMARCA2 activ: SMARCA2 (BRM) function activators, primary screen, cell-based, luminescence, high throughput. MG213 cells, MMTV-luciferase reporter, dexamethasone, overnight. activation, % at 9.1 µM. hit rate 1% among 370,000; in the data active = activation above about 7.8%;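 also: 0% = vehicle wells and 100% = reference activator wells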
esBAF inh: Bmi1 luciferase reporter increase in mESCs, primary screen, esBAF inhibitor project, mouse ES cells, Bmi1 luciferase knock-in, single point; hit rate 2% among 350,000; reporter increase, % at 12.5 µM; AID 602393, 2012; 24 h; 100% = twice the neutral-well signal; in the data active = activation above about 40%; inconclusive = no clear call, values can overlap the other calls;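 also: 0% = median of the plate's neutral control wells and 100% = double that signal; a rise in the Bmi1 reporter signal indicates esBAF inhibition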
HSF1 inhib: HSF1 inhibitors in luciferase reporter cells, primary screen, cell-based, NIH3T3, luminescence | NIH3T3-HGL HSE-luciferase, MG132-induced, luminescence 8 h; stronger effect = lower value | activity change, negative = inhibition, % at 7.5 µM (by protocol) | hit rate 0.77% among 300,000 | AID 2098, 2009;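 active = more than half of replicate wells show activity change below -50%, luminescence cut by over half; inconclusive = some wells, but at most half, below -50%; inactive = no replicate well below -50%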;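 also: luciferase reports HSF-1 transcriptional activity via heat shock element; 0% = median of DMSO wells and -100% = zero luminescence signal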
MITF TRPM1 HTS: activators of MITF-driven TRPM1 promoter reporter, primary screen, cell-based, SK-MEL-5, luciferase, single point; SK-MEL-5 TRPM1-promoter luciferase, 24 h; % of positive control, neutral wells = 0; activation, % at 12.5 µM; hit rate 0.75% among 300,000; AID 588334, 2011;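 active = mean activation of at least 80% with every replicate also reaching 80%; inconclusive = mean reaches 80% but some replicate falls short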;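 also: 0% = neutral control wells and 100% = parthenolide positive control wells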
Active calls of the source: *; ? = inconclusive; / = not tested or not shown. The list is not random: actives were taken first. Their share in the collection is about 4.3%.

SMILES	Wnt bcat act	HSF-1 act	SMARCA2 activ	esBAF inh	HSF1 inhib	MITF TRPM1 HTS
O=C(c1cnsn1)N1CCC(CO)(Cc2cccc(F)c2)CC1	50*	?	2	70*	33	114*
CCOC(=O)/C(=N\Nc1ncnc2ccccc12)c1ccc(OC)cc1	16	8	3	-49	7	8
Cc1cc(C(=O)COC(=O)c2ccc[nH]c2=O)c(C)n1C1CC1	2	3	1	6	-6	11
NC(=O)N/N=C(/CCCCCC/C(=N\NC(N)=O)c1ccccc1)c1ccccc1	37*	6	1	/	-9	/
Cc1ccccc1-c1nnc(-c2ccccc2)o1	/	38	6	43*	20	41
O=[N+]([O-])c1c(Nc2ccccc2O)cc(Cl)c2nonc12	-8	207*	4	-32	150	-106
C[C@H](CO)N1C[C@H](C)[C@@H](CN(C)C(=O)c2ccncc2)Oc2cc(C#CC3(O)CCCC3)ccc2S1(=O)=O	/	/	/	3	/	/
CCOc1ccccc1CNCCN1CCOCC1	/	58*	4	-6	14	8
CO[C@@H]1CN(C)C(=O)c2ccc(NC(=O)NC(C)C)cc2OC[C@@H](C)N(C(=O)CC2CC2)C[C@H]1C	/	/	/	-5	/	/
Cc1ccc2nc(-c3ccc(Cl)cc3)c(Cc3ccccc3C(F)(F)F)n2c1	13	/	2	50*	/	/
C[C@@H]1CN([C@@H](C)CO)C(=O)Cc2cc(NS(C)(=O)=O)ccc2O[C@H]1CN(C)C(=O)Nc1cccc2ccccc12	/	/	/	-1	/	/
C[C@H](CO)N1C[C@H](C)[C@@H](CN(C)C(=O)Nc2ccc(C(F)(F)F)cc2)Oc2ccc(NC(=O)Nc3cccc4ccccc34)cc2CC1=O	/	/	/	-10	/	/
O=C(Nc1ccc2c(c1)CN(C(=O)Nc1ccc(F)cc1)CC2)c1ccccn1	-3	/	-4	47*	/	/
Cc1cc(=O)n2[nH]c(=O)c(N=Nc3ccccc3)c2[nH]1	-1	-74	0	-7	-64*	-1
CCCC#Cc1cnc2c(c1)C(=O)N([C@@H](C)CO)C[C@H](C)[C@@H](CN(C)S(=O)(=O)c1cn(C)cn1)O2	/	/	/	-2	/	/
COc1ccc(N2CCN(c3cc(C)c4ccc(O)cc4n3)CC2)cc1	-4	27	3	1	4	/
N#C/C(=C/c1ccc(N2CCCCC2)o1)C(=O)Nc1ccc2ccccc2c1	-4	19	0	/	19	55
CCCC(=O)Nc1ccc2c(c1)C(=O)N(C)[C@H]1CC[C@H](CC(=O)Nc3ccccc3F)O[C@@H]1CO2	/	/	/	-3	/	/
Clc1ccc(/C=N\Nc2ccccc2)cc1	4	15	-1	42*	3	/
COc1ccc2c(c1)C(C)CC(C)(C)N2C(=O)NC1CCCCC1 (centres undefined)	14	17	-2	/	22	6
CSc1nc2ccc(NC(=O)C3CCCO3)cc2s1 (centres undefined)	49*	37	2	14	24	?
CC(C)C#Cc1cnc2c(c1)C(=O)N([C@H](C)CO)C[C@H](C)[C@H](CN(C)C(=O)Cc1ccccn1)O2	/	/	/	0	/	/
COc1cccc(N(C(=O)c2nc3nccc(C)n3n2)c2nc3ccccc3s2)c1	17	121*	4	/	69	?
COc1ccc2nc(-c3cccc(N)c3)[nH]c2c1	3	12	2	-30	0	58
C[C@H](O)C#Cc1cnc2c(c1)C(=O)N([C@H](C)CO)C[C@@H](C)[C@H](CN(C)C(=O)Cc1ccccn1)O2	/	/	/	1	/	/
SMILES	Wnt bcat act	HSF-1 act	SMARCA2 activ	esBAF inh	HSF1 inhib	MITF TRPM1 HTS
O=C(N[C@H]1CC[C@@H](CCNS(=O)(=O)c2ccccc2Cl)O[C@H]1CO)c1ccc(F)cc1	/	/	/	-1	/	/
Cc1cc(C)c2[nH]c(=O)c(CN(Cc3ccco3)C(=S)NCC3CCCO3)cc2c1 (centres undefined)	-14	70*	-2	/	41	-7
CN(C)c1ncnc2c1ncn2-c1ccccc1	4	/	1	59*	/	26
CCCn1c(/C=C/c2ccco2)nc2ccccc21	-1	-41	6	/	-21	22
Cc1ccc(C(=O)Nc2ccc3c(c2)CCC3)cc1	0	-26	2	-56	-3	-19
O=[N+]([O-])c1cccc(C(=Nc2ccc(Cl)cc2)NO)c1	2	-2	-4	2	12	/
O=C(CCl)Nc1cc(SCC(O)CO)cc([N+](=O)[O-])c1 (centres undefined)	1	-73	-12	/	-71*	-88
COC(=O)c1ccc(NC(=O)CSc2nc(=O)cc(N)n2-c2ccccc2)cc1	2	42	1	-2	2	6
Cc1ccc(C)c(NC(=O)CS(=O)(=O)c2cn(C)c3ccccc23)c1	-4	54*	-1	0	29	-7
COCC1CCN(C(=O)c2cc(COc3ccc(OC)cc3Cl)on2)C1 (centres undefined)	9	/	6	/	/	/
C=CCN1C2CCCC1CC(NC(=S)Nc1ccc(Cl)cc1)C2 (centres undefined)	39*	36	-1	/	15	15
C[C@@H]1CN([C@@H](C)CO)C(=O)c2cccc(NC(=O)c3ccncc3)c2O[C@@H]1CN(C)S(C)(=O)=O	/	/	/	4	/	/
O=C(C[C@H]1C[C@H]2c3cc(NC(=O)Nc4ccc(C(F)(F)F)cc4)ccc3O[C@H]2[C@H](CO)O1)NCc1ccccn1	/	/	/	-5	/	/
O=[N+]([O-])c1ccc(N/N=C\c2cccnc2)nc1	9	6	-1	/	-13	99*
Cc1csc(=NC(=O)c2ccccc2)n1Cc1ccco1	-4	8	-1	-5	8	14
NC(=O)COc1ccccc1	1	79*	-7	/	45	/
Cc1ccc(Nc2n[nH]c(C)c2[N+](=O)[O-])cc1	45*	38	5	/	7	96*
COc1cc(CC(=O)OCC(=O)c2c[nH]c3ccccc23)cc(OC)c1OC	0	/	-2	-7	/	-18
Cc1ccccc1-c1ccc(C(=O)Nc2cccc(F)c2)o1	27	15	5	45*	15	53
CC(=O)c1ccc(NC(=O)CN(c2c(C)cccc2C)S(C)(=O)=O)cc1	4	9	5	56*	10	32
COc1ccc(-c2nc(-c3cccc(C)c3)no2)cc1OC	17	47	/	46*	19	38
Cn1ccc(C(=O)NC(=S)Nc2ccc([N+](=O)[O-])cc2O)n1	27	/	3	69*	/	69
Cc1ccc(S(=O)(=O)NCc2cccnc2)cc1C(=O)N1CCCC1	0	4	-1	2	-4	4
CCOc1ccccc1C1N=C(c2ccc(OC)cc2)CC(c2ccccc2O)N1 (centres undefined)	30	130*	3	/	94	?
